# About 79,000 compounds went through this panel and 15% of them were active in at least one assay; those are over-represented in the sample as a whole. A number with no mark means an inactive call. The source made the active and inactive calls. Rule as the data show it: active = growth inhibition above about 70%; inactive = the rest.
# Assays:
# [1] = NCI Yeast Anticancer Drug Screen. Data for the rad50 strain (AID 155);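 also: 0% = growth of vehicle-only cultures of the same strain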; conditions: S. cerevisiae rad50 strain growth inhibition; at 50.0 µM; active compounds read high
# Outline: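 Inhibition values express reduced yeast growth in compound-treated cultures relative to vehicle-treated controls.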
# [2] = NCI Yeast Anticancer Drug Screen. Data for the mec2-1 strain (AID 157); conditions: S. cerevisiae mec2-1 strain, at 50.0 µM, active compounds read high
# Outline: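 Vehicle-treated cultures served as reference for growth inhibition of compound-exposed mec2-1 yeast.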
# [3] = NCI Yeast Anticancer Drug Screen. Data for the sgs1 mgt1 strain (AID 161);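 also: 0% = growth of cultures given vehicle only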; conditions: S. cerevisiae sgs1 mgt1 strain, at 50.0 µM, active compounds read high
# Outline: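 Genetically altered yeast, compound exposure, growth inhibition relative to vehicle.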
# [4] = NCI Yeast Anticancer Drug Screen. Data for the cln2 rad14 strain (AID 165);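 also: 0% = growth equal to vehicle treated cultures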; conditions: S. cerevisiae cln2 rad14 strain, at 50.0 µM, active compounds read high
# Outline: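 Each compound was tested on cln2 rad14 yeast. Inhibition of growth was calculated against vehicle-exposed controls.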
# [5] = NCI Yeast Anticancer Drug Screen. Data for the bub3 strain (AID 167); conditions: S. cerevisiae bub3 mutant strain, at 50.0 µM, active compounds read high
# Outline: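 Steps: expose the mutant yeast strain to compound; grow alongside vehicle-treated cultures; measure growth; express inhibition against the vehicle cultures.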
# [6] = NCI Yeast Anticancer Drug Screen. Data for the mlh1 rad18 strain (AID 175); conditions: S. cerevisiae mlh1 rad18 strain growth inhibition; at 50.0 µM; active compounds read high
# Outline: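 Vehicle-treated cultures served as the reference for growth inhibition in a yeast strain carrying DNA damage repair alterations exposed to each compound.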
Structure (SMILES),growth inhibition [1],growth inhibition [2],growth inhibition [3],growth inhibition [4],growth inhibition [5],growth inhibition [6]
COc1ccc2nc(NC(=O)C(=O)C(C)C(=O)c3ccc(Cl)cc3)sc2c1 (stereo not drawn),-10.1%,4.85%,-8.65%,-5.9%,-2.55%,-0.25%
CC1=C(C#N)C(C)(C)c2ccccc21,19.9%,-10.9%,1.9%,-25.9%,10%,-13.2%
COc1ccc2c(c1CCl)C(=O)OC2,13.6%,-9.1%,-2.05%,-20.6%,12.2%,-1.05%
NNC(=O)C(=O)NN,-24%,-16.4%,-1.85%,-27.7%,-1.75%,-20.6%
O=[N+]([O-])c1cnc(N(CCO)CCO)s1,30.4%,-25.4%,0.1%,37.8%,-11.5%,16.4%
COC(=O)Cc1ccccc1-n1nccc1S(C)=O (stereo not drawn),10.2%,-5.05%,14.3%,-7.65%,8.6%,7.45%
COc1ccc(/C=C2\CCN(C(C)=O)C2=O)cc1,2.35%,-2.65%,-7.8%,2.6%,3.25%,-10.7%
NC(N)=NC(N)=Nc1cccc(S(=O)(=O)c2cccc(N=C(N)N=C(N)N)c2)c1,8.1%,-0.55%,-0.1%,12.8%,-3.95%,13.2%
CC(C)CC(CC(C)C)OC(=O)Nc1ccccc1,-1%,17.3%,9.05%,33.6%,30.1%,25.9%
Cc1nnc2cc1CCCCCCCCC2,11.8%,6.25%,4.8%,5.2%,-10.8%,4.9%
CC(C)(C)OC(=O)c1cccc(Br)c1,-8.1%,-12.8%,-4.55%,15.2%,12.8%,11.1%
O=C1/C(=C/c2ccco2)SC(=S)N1C1c2ccccc2Oc2ccccc21,25%,6.65%,67.2%,45.6%,-0.4%,24.8%
Cc1ccc(S(=O)(=O)N2CCCC2C(=O)O[C@H]2CC[C@H]3CC=C[C@H]32)cc1 (stereo partly drawn),-15.6%,-44.7%,-8.2%,-8.45%,-5.25%,-21.6%
Cc1cc(Cl)cc(C(=O)O)c1O,5.7%,-9.25%,0.1%,-12.7%,-8.05%,-8%
CC(=O)N(C(C)=O)n1c(Cc2ccc(Cl)cc2)nn(C(C)=O)c1=O,7.85%,-15.1%,-9.2%,4.5%,10.7%,-7.6%
COC(=O)C1(NC(=O)C2(N3C(=O)c4ccccc4C3=O)CCCC2)CCCC1,-7.95%,-0.95%,-12.7%,-9.45%,-17.9%,1.6%
Cc1ccc(C)c(NC(=S)Nc2ccccc2)c1,0.8%,-9%,3.5%,-24.6%,54%,1.7%
CCOc1ccc(NC(=O)C(=O)CC(=O)C2=C(C)Nc3ccccc3S2)cc1,27.6%,14.8%,12.5%,-2.25%,-1%,28.5%
O=C(CBr)c1cc2ncccc2c2ccccc12,46.6%,51%,62.2%,98.6% (active),99% (active),68.9%

Structure (SMILES),growth inhibition [1],growth inhibition [2],growth inhibition [3],growth inhibition [4],growth inhibition [5],growth inhibition [6]
N#CC1(C#N)CC1c1ccccc1 (stereo not drawn),8.55%,10.7%,6.75%,-6.1%,-2.9%,29.3%
CC(=O)N(C)N=NCCCl,26.2%,7.2%,10.2%,-29.1%,12%,3.85%
C=C(Cl)COc1ccc(C(=O)c2ccccc2)cc1,-4.5%,-9%,-6.5%,-64%,-7.25%,-14.9%
Cc1cccc(C)c1NC(=O)Oc1ccc(Cl)cc1Cc1ccccc1,98.5% (active),99.5% (active),99.6% (active),98.9% (active),99.3% (active),99.3% (active)
COCCN1CC(=O)N2Cc3ccccc3CN2C(=O)C1,-4.6%,-13.8%,-6.15%,-9.5%,-3%,-6.65%
O=C(Nc1ccccc1)OCC#CCOC(=O)Nc1ccccc1,27.4%,11.7%,17.6%,-60.5%,2.45%,11%
NNc1c(F)c(F)c2c(F)c(F)c(F)c(F)c2c1F,97.8% (active),96.5% (active),95.5% (active),94.5% (active),97.7% (active),97.5% (active)
CO/C(Cc1cc(O)cc(O)c1)=N\N,-0.45%,6.3%,1.25%,-5.65%,7.85%,-4.1%
COc1ccc2c(CC(=O)O)cc(=O)oc2c1,12.2%,-22.8%,15.4%,7.7%,8.95%,14.2%
O=C(c1ccccc1)C1CCCCC1,1.05%,-3.65%,-6.25%,6.45%,4.4%,-3.7%
Cc1[nH]nc(C(=O)O)c1[N+](=O)[O-],35.6%,11.3%,20.2%,-25.7%,-3.2%,8.2%
Cc1ccc(C(=O)c2ccccc2)cc1C[N+](C)(C)C,20.3%,3.35%,10.3%,12%,-5.3%,4.9%
CCc1ccc2oc(-c3cc(O)c(-c4nc5cc(CC)ccc5o4)cc3O)nc2c1,-19.2%,-25.9%,-22.2%,1.1%,-25.5%,12.6%
COc1cc(/C=C/C(C)=O)ccc1OP(=O)(O)O,-22.4%,-24.4%,-29.8%,0.1%,-32.1%,7.65%
CN(C)C(=O)Sc1ccc(N(C)C)cc1,-5.15%,-17.9%,-11.3%,-25.2%,15.1%,-23.2%
C=C(CC[C@@H](C)[C@H]1CC[C@@]2(C)C3=C(CC[C@]12C)[C@@]1(C)CC[C@H](O)[C@@H](C)C1CC3)C(C)C (stereo partly drawn),10.4%,2.8%,45.2%,37.8%,14.6%,71.5% (active)
N#C/C(=C\c1ccc[nH]1)C(=O)c1ccccc1,-5.7%,-11.8%,-18.9%,16.5%,1.15%,-28.6%
O=c1nc(N2CCCCCCC2)ccn1C1OC(CO)C(O)C1O (stereo not drawn),4.85%,14.6%,8.95%,6.75%,6.85%,8.5%
Nc1cc(C(=O)c2ccccc2C(=O)O)ccc1Cl,-34.3%,-46.7%,-8.3%,6.65%,-28.8%,-15.9%

# Source: PubChem BioAssay (NCI)
